# Results from PubChem BioAssay.
# A number with no mark means an inactive call.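 How the source made its calls: active means z-score of at least 1.8 in each of two replicates, scored against plate mean and spread of sample wells; inactive means the rest.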
# Assay: viability rescue of complex I mutant cybrids, primary screen, cell-based, galactose medium, ATP luminescence (AID 1645843);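 further: positive z means more ATP and so rescue of galactose-driven cybrid death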
# Conditions: complex I mutant cybrid cells, 72 h, hits give high values
row,Structure (SMILES),z-score
1,CCC(C)C(=O)Nc1c(C(=O)OC)n(CC2CCCO2)c2ncc(NC3CCSC3)cc12 (centres undefined),-0.775
2,CC(C)CCN1C(=O)N(CC(N)=O)C(=O)C12CCN(Cc1nc3ccccc3s1)CC2,0.225
3,CCOC(=O)N1CCC(N2CCc3c(cc(-c4cccc(OC)c4OC)c(=O)n3CC3CC3)C2)CC1,-0.36
4,COC1CN(Cc2cn(C)c3ccccc23)CC(=O)N(Cc2ccccc2)C1 (centres undefined),0.47
5,C[C@@H](NC(=O)N[C@H]1C[C@H]2C(=O)N[C@H](Cc3ccc(O)cc3)C(=O)N2C1)c1ccccc1,0.6
6,O=C(NCCn1ccnc1)c1cc(NCC2CC=CCC2)cc(S(=O)(=O)N2CCCC2)c1 (centres undefined),-0.94
7,COC(=O)c1c(NC(=O)c2ccoc2)c2cc(NC(C)CSC)cnc2n1Cc1ccccc1 (centres undefined),-1.28
8,Cc1nc(CN(C)C2CCc3c(c(C(=O)N(C)C)nn3CC3CCCCC3)C2)cs1 (centres undefined),0.725
9,CN1CCCC1CCNC(=O)c1cc(-c2ccccc2)cc(S(=O)(=O)N2CCSCC2)c1 (centres undefined),0.505
10,CCc1cc(C(=O)N2CC(=O)N(Cc3ccc(OC)cc3)CC(OCc3ccncc3)C2)n(C)n1 (centres undefined),0.77
11,CN(Cc1nc(-c2ccccc2)cs1)C1CCc2c(c(C(=O)N3CCSCC3)nn2C)C1 (centres undefined),0.7
12,CC(C)NS(=O)(=O)c1cc(NC2CCCCC2)cc(C(=O)NC2Cc3ccccc3C2)c1,-0.045
13,CC(C)CCNc1cc(C(=O)N[C@H]2CCCCNC2=O)cc(S(=O)(=O)NC(C)C)c1,-0.51
14,COc1cccc(-c2cc3c(n(Cc4ccccn4)c2=O)CCN(C(=O)c2csc(C)n2)C3)c1,-0.495
15,COC(=O)c1c(NC(C)=O)c2cc(NCc3sccc3C)cnc2n1CC1CCCO1 (centres undefined),-0.82
16,CC(C)CCNc1cc(C(=O)NCCCn2ccnc2)cc(S(=O)(=O)N2CCCC2)c1,-0.97
17,COc1ccc(CCn2nc(C(=O)N(C)C)c3c2CCN(C(=O)c2csc4c2CCCC4)C3)cc1,1.47
18,C[C@H](O)[C@H]1NC(=O)[C@@H]2C[C@H](NC(=O)Nc3cccc(F)c3)CN2C1=O,-0.26
19,COc1ccccc1CNC1CCc2c(c(C(=O)N3CCc4ccccc4C3)nn2C)C1 (centres undefined),0.07
20,COc1ccc(C[C@@H]2NC(=O)[C@H]3CN(C(=O)Oc4ccc(Cl)cc4)CCN3C2=O)cc1,-1.58

row,Structure (SMILES),z-score
1,Cc1ccc(-c2cc(C(=O)N3CCSCC3)cc(S(=O)(=O)N3CCOCC3)c2)s1,0.905
2,Cc1noc(C)c1CC(=O)N1CCc2c(c(C(=O)N3CCOCC3)nn2CCCc2ccccc2)C1,-0.895
3,COc1ccc(CN2C(=O)N(C)C3(CCN(Cc4nc(-c5ccccc5)cs4)CC3)C2=O)cc1,-0.2
4,COc1cc(/C=C/CN2CC(=O)N(C(C)C)CC(OCc3noc(C)n3)C2)ccc1O (centres undefined),-1.32
5,CC(C)Cn1nc(C(=O)N2CCCC2)c2c1CCC(NCCc1cccs1)C2 (centres undefined),0.555
6,CN1CCCC1CCNC(=O)[C@H]1CNC[C@@H](COc2cccc(F)c2)C1 (some centres undefined),1.83
7,CC(C)N1CC(OCc2ccc(F)cc2)CN(C(=O)c2ccc(C#CC(C)(C)O)o2)CC1=O (centres undefined),0.06
8,Cc1c(CN2CCc3c(c(C(=O)NC4CCCC4)nn3CC(C)C)C2)c(=O)n(-c2ccccc2)n1C,0.17
9,O=C([C@@H]1C[C@H](CN2CCOCC2)CN(Cc2ccc3ccccc3c2)C1)N1CCCC1,-0.585
10,CCOC(=O)c1nn(Cc2ccc(OC)cc2)c2c1CN(C(=O)CSc1ncccn1)CC2,0.665
11,Cc1ccc2c(CC(=O)N3CC(=O)N(CC(C)C)CC(OCc4ccccn4)C3)cc(=O)oc2c1 (centres undefined),0.435
12,O=C(NCC1CCCO1)[C@@H]1C[C@H](CN2CCOCC2)CN(Cc2ccc3ccccc3c2)C1 (some centres undefined),0.17
13,CN(Cc1cscn1)C(=O)c1nn(CC2CC2)c2c1CN(C(=O)Cn1cnc3ccccc31)CC2,-0.19
14,Cc1csc(-c2cc(C(=O)NCCCN3CCOCC3)cc(S(=O)(=O)N3CCOCC3)c2)c1,2.09
15,COC(=O)CCN1CC(OCc2ccncc2)CN(C(=O)Cc2c(F)cccc2Cl)CC1=O (centres undefined),1.43
16,Cn1nc(C(=O)N2CCCCC2)c2c1CCC(NCC1(c3ccccc3)CCOCC1)C2 (centres undefined),-0.59
17,Cc1ccc(-c2cc(C(=O)NCC3CC3)cc(S(=O)(=O)N3CCOCC3)c2)s1,0.15
18,Cc1cc(-c2cc3c(n(C)c2=O)CCN(Cc2ccc(Sc4nncn4C)o2)C3)ccc1F,0.445
19,C=CCn1nc(C(=O)N2CCCC2)c2c1CCC(NCc1ccccc1OC(F)(F)F)C2 (centres undefined),-0.3
